{"source": "PubChem BioAssay (Tox21)", "note": "Records with an inconclusive call do not appear. A call without a number means that no potency is given here. Where a structure was tested more than once in an assay, its records may differ in their call. The source made the active and inactive calls. Calls follow the shape of the full dose curve.", "data": [{"target": "Progesterone receptor (Homo sapiens) (UniProt P06401)", "sequence (P06401 whole entry, looked up)": "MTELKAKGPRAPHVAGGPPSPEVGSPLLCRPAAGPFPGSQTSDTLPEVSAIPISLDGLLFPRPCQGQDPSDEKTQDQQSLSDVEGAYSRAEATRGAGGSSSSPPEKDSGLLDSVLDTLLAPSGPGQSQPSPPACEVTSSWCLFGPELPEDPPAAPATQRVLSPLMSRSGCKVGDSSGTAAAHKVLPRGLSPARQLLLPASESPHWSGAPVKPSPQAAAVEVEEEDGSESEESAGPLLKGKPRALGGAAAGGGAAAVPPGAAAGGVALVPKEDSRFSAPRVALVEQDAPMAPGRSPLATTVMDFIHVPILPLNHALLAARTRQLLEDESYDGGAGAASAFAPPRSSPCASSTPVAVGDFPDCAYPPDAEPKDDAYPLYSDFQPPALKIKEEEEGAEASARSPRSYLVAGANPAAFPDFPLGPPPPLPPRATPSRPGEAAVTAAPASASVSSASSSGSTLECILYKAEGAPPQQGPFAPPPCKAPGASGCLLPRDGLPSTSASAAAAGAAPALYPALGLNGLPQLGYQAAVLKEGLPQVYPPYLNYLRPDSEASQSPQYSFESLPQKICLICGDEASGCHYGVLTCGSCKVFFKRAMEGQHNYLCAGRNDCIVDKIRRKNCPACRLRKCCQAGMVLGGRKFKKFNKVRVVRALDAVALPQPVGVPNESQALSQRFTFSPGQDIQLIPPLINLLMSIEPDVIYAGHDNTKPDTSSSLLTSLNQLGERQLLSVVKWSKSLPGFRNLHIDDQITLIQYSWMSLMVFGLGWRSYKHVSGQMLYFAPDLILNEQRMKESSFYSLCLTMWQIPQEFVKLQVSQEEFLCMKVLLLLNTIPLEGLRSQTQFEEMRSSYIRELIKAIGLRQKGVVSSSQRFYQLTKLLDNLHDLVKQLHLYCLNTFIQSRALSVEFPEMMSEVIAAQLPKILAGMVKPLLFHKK", "assay": "qHTS assay to identify small molecule agonists of the progesterone receptor (PR) signaling pathway (AID 1346784); also: nearly all actives have a fitted effect of over 30% in size; also: potency is read from the fitted curve at half-maximal effect", "conditions": "PR-UAS-bla HEK293T, beta-lactamase FRET ratio, 16 h; series mostly up to 92.4 µM", "description": "U.S. Tox21 Program National Center for Advancing Translational Sciences [NCATS] NIH Chemical Genomics Center [NCGC] U.S. Environmental Protection Agency [EPA] National Institutes of Environmental Health Sciences [NIEHS] National Toxicology Program [NTP] U.S. Food and Drug Administration [FDA] […] Endocrine disrupting chemicals (EDCs) and their interactions with steroid hormone receptors like PR causes disruption of normal endocrine function. To identify the compounds that activate PR signaling, a PR-UAS-bla GripTite cell line i.e. PR-UAS-bla HEK 293T (Invitrogen, Carlsbad, CA, USA) containing a beta-lactamase reporter gene under the control of an Upstream Activator Sequence (UAS) was used to screen Tox21 10K compound library.\nTox21 Assay Protocol Summary: PR-UAS-bla HEK 293T cells were dispensed at 3,000 cells/5 uL of assay medium containing 2% charcoal stripped FBS per well into black wall/clear-bottom 1536-well plates using a Multidrop Combi (ThermoFisher Scientific, Waltham, MA) dispenser. After the assay plates were incubated at a 37C and 5% CO2 for 6hr, 23 nL of compounds dissolved in DMSO, positive controls or DMSO only was transferred to the assay plate by a Pintool station (Kalypsys, San Diego, CA). The plates were incubated at 37C and 5% CO2 for 16hr. Then 1 uL of LiveBLAzer B/G FRET substrate was added using a BioRAPTR FRD (Flying Reagent Dispenser, Aurora Discovery, San Diego, CA). After the plates were incubated at room temperature for 2 hours, fluorescence intensity was measured by an Envision plate reader (PerkinElmer, Shelton, CT).", "values": [{"compound": "COCC(C)O", "note": "(stereo not given)", "Potency": "inactive"}, {"compound": "CCCCC(CC)COC(=O)CCCCCCCC(=O)OCC(CC)CCCC", "note": "(stereo not given)", "Potency": "inactive"}, {"compound": "O=S(=O)(Oc1ccc(Cl)cc1Cl)c1ccccc1", "Potency": "inactive"}, {"compound": "OCC#CCO", "Potency": "inactive"}, {"compound": "C=C(C)C(=O)OCCCCCCCCCCCC", "Potency": "inactive"}, {"compound": "Cc1cc(O)cc(C)c1Cl", "Potency": "inactive"}, {"compound": "CN(CCOc1ccc(CC2SC(=O)NC2=O)cc1)c1ccccn1", "note": "(stereo not given)", "Potency": "inactive"}, {"compound": "CCCCCCCCC", "Potency": "inactive"}, {"compound": "CC(C)Cc1ccccc1", "Potency": "inactive"}, {"compound": "O=[N+]([O-])C(CO)(CO)CO", "Potency": "inactive"}, {"compound": "CS(=O)(=O)Nc1ccc([N+](=O)[O-])cc1Oc1ccccc1", "Potency": "inactive"}, {"compound": "C=C(C)C(=O)OCC(CC)(COC(=O)C(=C)C)COC(=O)C(=C)C", "Potency": "inactive"}, {"compound": "c1ccc2[nH]cnc2c1", "Potency": "inactive"}, {"compound": "CC(C)NCC(O)COc1cccc2ccccc12", "note": "(stereo not given)", "Potency": "inactive"}, {"compound": "CC#C[C@]1(O)CC[C@H]2[C@@H]3CCC4=CC(=O)CCC4=C3[C@@H](c3ccc(N(C)C)cc3)C[C@@]21C", "Potency": "inactive"}, {"compound": "C=C1C2CCC(C2)C1(C)C", "note": "(stereo not given)", "Potency": "inactive"}, {"compound": "CC1(C)CC(N=C=O)CC(C)(CN=C=O)C1", "note": "(stereo not given)", "Potency": "inactive"}, {"compound": "Clc1ccc(Cl)c(Cl)c1Cl", "Potency": "inactive"}, {"compound": "Nc1c(S(=O)(=O)O)cc(Br)c2c1C(=O)c1ccccc1C2=O", "Potency": "inactive"}, {"compound": "O=C(c1ccc(O)cc1)c1ccc(O)cc1O", "Potency": "inactive"}, {"compound": "Cc1cc(NS(=O)(=O)c2ccc(N)cc2)no1", "Potency": "inactive"}, {"compound": "OCC1CCCO1", "note": "(stereo not given)", "Potency": "inactive"}, {"compound": "CN(C)c1ccc(C(=N)c2ccc(N(C)C)cc2)cc1", "Potency": "inactive"}, {"compound": "CCOC(=O)C1OC1c1ccccc1", "note": "(stereo not given)", "Potency": "inactive"}, {"compound": "O=C1N=C(O)CN1/N=C/c1ccc(-c2ccc([N+](=O)[O-])cc2)o1", "Potency": "inactive"}, {"compound": "O=[N+]([O-])c1cc(N(CCO)CCO)ccc1NCCO", "Potency": "inactive"}, {"compound": "OC[C@@H](O)[C@H](O)[C@H](O)[C@@H](O)CO", "Potency": "inactive"}, {"compound": "CC(C)(C)C(=O)C1C(=O)c2ccccc2C1=O", "Potency": "inactive"}, {"compound": "CC1=C(CC(=O)O)c2cc(F)ccc2/C1=C\\c1ccc(S(C)=O)cc1", "note": "(stereo not given)", "Potency": "inactive"}, {"compound": "NCCNCCNCCNCCN", "Potency": "inactive"}, {"compound": "NC(=O)/N=N/C(N)=O", "Potency": "inactive"}, {"compound": "CC1CC(OC(=O)c2ccccc2O)CC(C)(C)C1", "note": "(stereo not given)", "Potency": "inactive"}, {"compound": "Cc1ccc(N)c(S(=O)(=O)O)c1", "Potency": "inactive"}, {"compound": "CCCCC(CC)COC(=O)/C=C\\C(=O)OCC(CC)CCCC", "note": "(stereo not given)", "Potency": "inactive"}, {"compound": "CCOC(=O)[C@H](CCc1ccccc1)N[C@@H](C)C(=O)N1Cc2ccccc2C[C@H]1C(=O)O", "Potency": "inactive"}, {"compound": "O=C(O)c1cc(-c2ccccc2)nc2ccccc12", "Potency": "779 nM (active) and inactive"}, {"compound": "O=C(c1cc(O)c(O)c(O)c1)c1ccc(O)c(O)c1O", "Potency": "inactive"}, {"compound": "CC1COc2ccccc2N1C(=O)C(Cl)Cl", "note": "(stereo not given)", "Potency": "inactive"}, {"compound": "C=CC(=O)OCCCCCCCC(C)C", "Potency": "inactive"}, {"compound": "CCCCCCCCCC(=O)O", "Potency": "inactive"}]}]}
